From PubChem
Only some compounds are listed: those with a hit (about 4.6% of all), similar ones and a draw of the others.
V-ATPase pH: regulators of yeast V-ATPase proton transport. S. cerevisiae, pHLuorin cytosolic pH fluorescence. AID 504577. actives 0.37% (n = 350,000). response, % at 10 µM; in the data active = response mostly above about 7.3%, no sharp cut-off; inactive = mostly below about 5.4%; note: actives read high
PfHsp90 set2: inhibits growth of yeast expressing Plasmodium falciparum Hsp90; S. cerevisiae expressing PfHsp90, BacTiter-Glo ATP, 48 h; yeast lacking PDR1 and PDR3 efflux regulators; inhibition, % at 9.4 µM; actives 0.32% (n = 310,000); AID 504621;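 active = every replicate shows inhibition above about 80%, whatever the replicate mean, limit read from the data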;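 note: 0% = DMSO neutral controls and 100% = 20 µM radicicol positive controls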
TIM10 inh: inhibits growth of TIM10 yeast strain. S. cerevisiae TIM10 strain growth, BacTiter-Glo luminescence, 24 h. inhibition, % at 10 µM. actives 1.4% (n = 330,000);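 active = inhibition of 40% or more at the single tested concentration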;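 note: wild-type TIM10 isogenic control strain grown at permissive 25 °C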
SKKanGAS inh: blocks kanamycin growth of S. pyogenes SKKanGAS strain; AID 1662; actives 1.3% (n = 300,000); inhibition, % at 7.5 µM; BacTiter-Glo, 6 h;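 active = mean replicate score, as percent of positive control median, at least 50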;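 note: strain carries kanamycin resistance gene driven by streptokinase promoter and grows in 40 µg/ml kanamycin; loss of luminescence reflects streptokinase promoter inhibition or plain growth inhibition; 0% = median of DMSO wells and 100% = positive control at its reference dose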
tim23-1 inh: inhibits growth of tim23-1 mutant yeast | inhibition, % at 20 µM | S. cerevisiae tim23-1 growth, BacTiter-Glo luminescence, 24 h | actives 1.3% (n = 330,000);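 active = growth inhibition of the mutant yeast at or above 50%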;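 note: temperature-sensitive mutant grown at 25 °C; plate controls were DMSO-treated mutant yeast for no effect and medium wells lacking yeast for full effect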
tim10-1 inh: tim10-1 yeast growth inhibition; AID 463190; S. cerevisiae tim10-1 ts strain growth, BacTiter-Glo, 24 h; actives 2.2% (n = 330,000); inhibition, % at 20 µM;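 active = inhibition of at least 40%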;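 note: mutant grown at 25 °C; 0% = DMSO wells with yeast and 100% = wells holding no yeast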
Starred values were filed as active, the others as inactive; nt = not tested or not shown; + = active, no number.

SMILES | V-ATPase pH | PfHsp90 set2 | TIM10 inh | SKKanGAS inh | tim23-1 inh | tim10-1 inh
Cc1ccc(S(=O)(=O)CCC(=O)OCC(=O)N2CCN(S(=O)(=O)c3ccccc3)CC2)cc1 | 1 | 0 | 0 | 0 | -7 | -1
COc1cc(C2OC(=O)C3C(c4ccc(OC(C)=O)c(OC)c4)OC(=O)C23)ccc1OC(C)=O (stereo not drawn) | -1 | 7 | 7 | -16 | 10 | 11
CCOC(=O)c1cnc(-n2cc(C)cn2)nc1Nc1ccccc1OCC | 1 | 17 | 24 | 90* | 11 | 29
Fc1ccc(-c2[nH]ncc2CN2CCN(c3ccc(F)cc3)CC2)cc1 | -1 | 7 | -9 | 29 | 9 | 4
O=C(NNC(=O)c1cc(-c2ccccc2)nc2ccccc12)c1csc(N2CCOCC2)n1 | 3 | nt | 8 | -9 | 12 | 5
Cc1ccc(S(=O)(=O)N2CCCCC2)cc1NC(=O)c1cc2ccccc2o1 | 27* | -20 | 31 | nt | 41 | 21
O=C(NC(CO)C(O)c1ccc([N+](=O)[O-])cc1)C(Cl)Cl (stereo not drawn) | 3 | -7 | -2 | 104* | 5 | 3
Nc1ccc(S(=O)(=O)c2ccccc2)nc1 | -1 | 3 | 1 | 2 | -3 | -8
O=C1CCC/C=C/C[C@H](CC(=O)N(CCO)Cc2ccccc2)C(=O)N[C@@H](Cc2ccccc2)CO1 | -1 | nt | 4 | nt | 30 | 9
O=C(CSc1nncs1)N1c2ccccc2Sc2ccccc21 | -5 | -6 | -13 | 3 | 13 | 3
S=C1SCN(Cc2cccnc2)CN1Cc1cccnc1 | 2 | 85* | 0 | -1 | 41 | -44
CCCCc1nc2cc(C(=O)N(C)CCc3cn[nH]c3)ccc2o1 | 15* | 13 | 3 | 1 | 8 | -1
Cn1c(=O)n(C)c2cc(N3CCOCC3)c(NC(=O)c3ccc(F)cc3)cc21 | -5 | 3 | 0 | -3 | 15 | 2
CC1CCN(c2nncc3ccccc23)CC1 | 0 | -3 | 7 | 1 | 19 | 9
O=C(Cn1nnc(-c2ccccc2)n1)N/N=C/c1cccc([N+](=O)[O-])c1O | 0 | -1 | -2 | 90* | 5 | 8
FC(F)(F)c1ccc(C2[C@H]3CN(Cc4cccnc4)[C@H](c4ccccc4)C34CC2(c2cccnc2)C4)cc1 (stereo partly drawn) | -1 | -1 | 22 | 53* | 18 | 22
COc1ccc(CCN2CC(C(=O)NCCc3ccccn3)CCC2=O)cc1 (stereo not drawn) | 2 | 14 | 2 | 50* | 1 | -18
O=C(O)c1cccc(N/N=C/C2=C(Cl)c3cc(Cl)ccc3SC2)c1 | 1 | -8 | nt | 106* | nt | nt
Cc1nc(-c2ccccc2)cc(=O)[nH]1 | -2 | nt | 7 | -1 | 0 | 8
N#Cc1c(Cl)nsc1NN | -1 | -9 | 13 | 8 | 39 | 39
Cc1nn(-c2ccccc2)c(Cl)c1/C=C1\SC(=S)N(CCCCCC(=O)O)C1=O | 2 | -3 | -8 | 80* | 34 | 14
Cn1c2ccccc2c(=O)c2cc(C#Cc3ccc(N)cc3)ccc21 | 0 | 3 | 28 | 85* | 19 | 30
Nc1c(S(=O)(=O)c2cccc(Cl)c2)c2nc3ccccc3nc2n1/N=C/c1ccc(O)c(O)c1 | nt | nt | 10 | 95* | 33 | 20
O=C1/C(=C\c2cccc(O)c2)SC(=S)N1Cc1ccccc1 | -1 | 10 | 24 | 7 | 50 | -19
O=C(Nc1cccc(Cl)c1)Nc1cc(S(=O)(=O)N2CCCCC2)ccc1Cl | -3 | 3 | 13 | 54* | 12 | 31
SMILES | V-ATPase pH | PfHsp90 set2 | TIM10 inh | SKKanGAS inh | tim23-1 inh | tim10-1 inh
Cc1ccc(N(CC(=O)NC2CCCCC2)C(=O)Cn2nnc(-c3ccc(C)o3)n2)cc1 | 13* | -6 | 5 | 3 | 9 | 16
Cc1ccccc1-c1nc2c3ccccc3nc(=S)n2[nH]1 | 2 | -11 | nt | 94* | nt | nt
COc1cc(C(=O)N/N=C/c2ccc3c(c2)c2ccccc2n3C)ccc1O | -12 | -1 | -9 | 51* | -7 | -12
Cc1ccc(CNC(=O)CC(C)S(=O)(=O)c2ccc3c(c2)NC(=O)C(C)S3)cc1 (stereo not drawn) | 3 | -15 | -3 | -2 | 0 | 10
Cc1ccc(C(=O)N2CCN(Cc3ccccc3)CC2)o1 | -1 | -25 | 12 | 1 | -2 | 0
COc1ccccc1NC(=O)NCCCCc1ccccc1 | 6 | -4 | 11 | 50* | 21 | 33
COc1ccccc1NCC(=O)N/N=C/c1c(O)ccc2ccccc12 | -2 | 7 | -17 | 42 | 2 | -20
CCCC(=O)NC(=S)NNC(=O)c1ccc([N+](=O)[O-])cc1 | 0 | 10 | 9 | -8 | 12 | 19
O=C(NC1CCCCC1)C(c1ccncc1)N(Cc1ccccc1)C(=O)c1ccc(-c2ccccc2)[nH]1 (stereo not drawn) | 2 | -44 | -5 | 28 | 3 | 2
CCC(C)Sc1ccc(-c2nc3ccc(C)cn3c2NCc2ccccc2)cc1OC (stereo not drawn) | -2 | -14 | 37 | 53* | 50 | 36
COc1ccc(O)c(/C=N/Nc2nc3ccccc3[nH]2)c1 | 0 | 28 | 6 | 23 | -6 | 3
COc1ccc(C(=O)O)cc1NC(=S)NC(=O)c1ccc(-c2ccc(Cl)cc2)o1 | -3 | -9 | 11 | 51* | 2 | 2
O=C(/C=C/c1ccco1)NC(=S)Nc1ccc(N2CCOCC2)c(Cl)c1 | -1 | 28 | 4 | 87* | -6 | -2
O=C(/C=C1\NC2(CCCC2)Cc2ccccc21)N1CCOCC1 | -5 | 4 | 18 | 1 | 21 | 30
CCCCc1ccc(NC(=S)N2CCCC2)cc1 | 0 | -1 | -1 | nt | 41 | 24
CC(C)=CCc1c2c(c(O)c3c(=O)c4c(oc13)-c1cc(O)c(O)cc1OC4C=C(C)C)C=CC(C)(C)O2 (stereo not drawn) | nt | nt | -14 | 93* | 11 | 25
Nc1nc(SCc2ccc(Cl)cc2Cl)nc2nc3c(cc12)CCCC3 | 128* | -40 | 12 | 12 | 14 | 5
CC[C@@H](C)[C@H](CN[C@H](CNC)C(C)C)NC[C@@H](C)c1ccc(CC(C)C)cc1 | 0 | 9 | 14 | 64* | 2 | 15
O=C(NC(=S)Nc1ccccc1Br)c1ccc2c(c1)OCO2 | -2 | -5 | 9 | 3 | 13 | 11
O=C(Nc1nnc(-c2ccco2)o1)c1ccc(Cl)cc1 | -3 | -9 | 26 | 87* | 29 | 31
C[C@H]1COC2=C1C(=O)C(=O)c1c2ccc2c1CCCC2(C)C | -5 | -48 | nt | 86* | nt | nt
CCCCCCCC/C=C\CCCCCCCC(=O)NCCO | 2 | 109* | -2 | nt | 12 | 29
